From PubChem BioAssay come the findings set out here.

Assay [1] is described as follows: small molecules captured by biotinylated probe aFSTL3 – biochemical, small-molecule microarray, fluorescence 635/667, stem cell growth factor project, primary screen (AID 1064).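 Note: measures binding of the biotinylated anti-FSTL3 antibody to printed compounds.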 The conditions noted are these: higher = more signal.
Assay [2] can be described thus: binders from COS7 lysate, DM2A8 probe, primary screen, torsin A project, cell lysate, small-molecule microarray, fluorescence 635/667 (AID 1065). The note with it: higher = more signal, COS7 lysate expressing mutant human TOR1A.
Assay [3] can be described thus: small molecules captured by biotinylated probe aFGF2 – biochemical, small-molecule microarray, fluorescence 635/667, stem cell growth factor project, primary screen (AID 1067).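 Note: measures binding of biotinylated aFGF2 protein to printed compounds on slides; z-score merges feature fluorescence and signal-to-noise across triplicate slides.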 The note with it: higher = more signal.
Assay [4] in a line: small molecules captured by biotinylated probe aFGF10 – biochemical, small-molecule microarray, fluorescence 635/667, stem cell growth factor project, primary screen (AID 1071).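 Note: score merges 667 nm spot intensity and signal to noise from triplicate slides.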 The conditions noted are these: higher = more signal.
The target of assay [5] is Neurogenic locus notch homolog protein 2 (Homo sapiens) (UniProt Q04721). In words: small molecules binding Notch2 protein – biochemical, small-molecule microarray, 635 nm fluorescence, stem cell growth factors, primary screen (AID 1073). The conditions noted are these: higher = more signal.
Sequence of Neurogenic locus notch homolog protein 2 (Homo sapiens) (Q04721 whole entry, looked up, canonical isoform): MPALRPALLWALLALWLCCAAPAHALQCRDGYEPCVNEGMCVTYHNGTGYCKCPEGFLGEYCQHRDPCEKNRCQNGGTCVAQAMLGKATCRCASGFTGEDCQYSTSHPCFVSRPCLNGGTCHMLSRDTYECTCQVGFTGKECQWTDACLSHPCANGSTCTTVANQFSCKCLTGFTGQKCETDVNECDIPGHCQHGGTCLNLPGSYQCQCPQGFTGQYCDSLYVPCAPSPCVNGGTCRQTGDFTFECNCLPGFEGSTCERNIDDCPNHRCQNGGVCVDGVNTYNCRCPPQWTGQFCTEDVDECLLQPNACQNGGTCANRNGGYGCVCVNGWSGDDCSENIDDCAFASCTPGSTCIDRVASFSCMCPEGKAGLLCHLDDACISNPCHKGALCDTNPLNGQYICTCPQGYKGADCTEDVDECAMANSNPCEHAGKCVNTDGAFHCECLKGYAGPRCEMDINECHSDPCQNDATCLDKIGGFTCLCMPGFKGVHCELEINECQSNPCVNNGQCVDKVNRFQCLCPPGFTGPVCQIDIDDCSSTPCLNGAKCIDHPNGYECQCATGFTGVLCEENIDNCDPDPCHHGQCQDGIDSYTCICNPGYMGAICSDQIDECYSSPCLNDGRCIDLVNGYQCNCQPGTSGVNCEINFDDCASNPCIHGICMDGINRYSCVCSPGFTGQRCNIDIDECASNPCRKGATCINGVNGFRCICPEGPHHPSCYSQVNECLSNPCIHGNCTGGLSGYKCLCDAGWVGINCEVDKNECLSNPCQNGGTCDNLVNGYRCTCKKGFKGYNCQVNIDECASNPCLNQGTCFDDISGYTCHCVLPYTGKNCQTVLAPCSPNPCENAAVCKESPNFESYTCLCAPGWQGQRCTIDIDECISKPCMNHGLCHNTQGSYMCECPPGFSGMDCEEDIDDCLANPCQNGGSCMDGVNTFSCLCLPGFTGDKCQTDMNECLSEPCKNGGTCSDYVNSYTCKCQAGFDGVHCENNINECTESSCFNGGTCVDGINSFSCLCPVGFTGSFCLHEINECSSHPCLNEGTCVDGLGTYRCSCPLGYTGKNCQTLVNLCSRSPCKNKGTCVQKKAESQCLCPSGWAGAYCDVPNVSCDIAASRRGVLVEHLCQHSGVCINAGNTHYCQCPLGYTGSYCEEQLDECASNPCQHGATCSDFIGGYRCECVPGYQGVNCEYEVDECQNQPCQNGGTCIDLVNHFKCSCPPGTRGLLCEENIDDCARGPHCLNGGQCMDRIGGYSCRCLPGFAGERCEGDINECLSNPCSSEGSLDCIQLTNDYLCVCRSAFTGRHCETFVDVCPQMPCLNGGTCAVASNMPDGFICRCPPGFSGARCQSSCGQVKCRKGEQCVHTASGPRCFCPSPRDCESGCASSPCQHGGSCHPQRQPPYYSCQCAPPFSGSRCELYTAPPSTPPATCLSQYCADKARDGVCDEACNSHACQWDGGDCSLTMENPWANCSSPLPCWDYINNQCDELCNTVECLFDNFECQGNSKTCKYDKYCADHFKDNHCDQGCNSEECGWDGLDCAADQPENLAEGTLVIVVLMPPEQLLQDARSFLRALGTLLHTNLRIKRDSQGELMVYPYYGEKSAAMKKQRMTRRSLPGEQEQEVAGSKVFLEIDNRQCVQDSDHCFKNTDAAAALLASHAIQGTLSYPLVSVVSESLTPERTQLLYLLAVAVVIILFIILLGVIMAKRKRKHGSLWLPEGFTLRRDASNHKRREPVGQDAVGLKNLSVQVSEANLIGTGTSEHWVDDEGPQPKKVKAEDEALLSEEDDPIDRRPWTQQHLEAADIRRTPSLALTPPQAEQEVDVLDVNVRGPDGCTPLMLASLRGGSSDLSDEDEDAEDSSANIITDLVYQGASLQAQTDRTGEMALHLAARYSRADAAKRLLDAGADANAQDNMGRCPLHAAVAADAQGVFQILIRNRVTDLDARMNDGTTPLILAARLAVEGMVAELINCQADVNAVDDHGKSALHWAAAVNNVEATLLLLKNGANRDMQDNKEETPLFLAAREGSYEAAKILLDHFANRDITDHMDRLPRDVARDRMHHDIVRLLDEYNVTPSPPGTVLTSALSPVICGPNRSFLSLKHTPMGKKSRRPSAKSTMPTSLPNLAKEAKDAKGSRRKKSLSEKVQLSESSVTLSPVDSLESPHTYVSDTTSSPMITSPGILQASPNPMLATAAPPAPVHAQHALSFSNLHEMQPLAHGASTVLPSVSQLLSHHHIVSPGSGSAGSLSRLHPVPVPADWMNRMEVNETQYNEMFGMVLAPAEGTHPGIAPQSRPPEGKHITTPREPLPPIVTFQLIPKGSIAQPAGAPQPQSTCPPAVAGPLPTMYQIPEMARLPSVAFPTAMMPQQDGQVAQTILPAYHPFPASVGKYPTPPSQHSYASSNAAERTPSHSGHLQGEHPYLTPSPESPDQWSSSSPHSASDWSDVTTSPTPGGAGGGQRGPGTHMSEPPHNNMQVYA
Assay [6] deals with Pro-neuregulin-1, membrane-bound isoform (Homo sapiens) (UniProt Q02297). The experiment in a line: small molecules binding neuregulin-1 protein – biochemical, small-molecule microarray, fluorescence 635/667, psychiatric disease protein project, primary screen (AID 1075).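 Note: score combines 667 nm spot fluorescence with signal to noise.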 The conditions noted are these: NRG1 binding, 635 nm fluorescence, higher = more signal.
Sequence of Pro-neuregulin-1, membrane-bound isoform (Homo sapiens) (Q02297 whole entry, looked up, the tested form may be a part, canonical isoform): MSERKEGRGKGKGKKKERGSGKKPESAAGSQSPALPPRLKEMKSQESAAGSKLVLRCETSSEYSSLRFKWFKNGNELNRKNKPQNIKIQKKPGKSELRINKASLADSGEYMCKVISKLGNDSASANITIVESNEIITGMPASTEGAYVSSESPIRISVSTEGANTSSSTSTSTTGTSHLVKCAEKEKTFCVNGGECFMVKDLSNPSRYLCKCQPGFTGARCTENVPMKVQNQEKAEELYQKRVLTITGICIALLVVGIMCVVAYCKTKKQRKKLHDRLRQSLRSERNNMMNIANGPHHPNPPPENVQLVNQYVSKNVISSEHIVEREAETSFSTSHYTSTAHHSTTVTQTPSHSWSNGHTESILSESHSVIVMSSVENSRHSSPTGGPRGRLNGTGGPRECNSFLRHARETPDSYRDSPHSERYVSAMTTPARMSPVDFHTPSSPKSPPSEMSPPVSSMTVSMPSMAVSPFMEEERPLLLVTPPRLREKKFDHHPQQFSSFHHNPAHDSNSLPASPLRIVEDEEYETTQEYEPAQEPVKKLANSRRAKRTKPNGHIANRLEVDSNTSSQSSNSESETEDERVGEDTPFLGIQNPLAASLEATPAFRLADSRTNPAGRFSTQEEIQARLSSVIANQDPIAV
Assay [7] has as its system Neuregulin-1 EGF-like domain. In words: small molecules binding NRG1 EGF domain – biochemical, small-molecule microarray, 635 nm fluorescence, primary screen (AID 1081).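 Note: binding of the protein to compounds printed on small-molecule microarray slides.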 The conditions noted are these: higher = more signal.
The nature of assay [8]: FRG1 expression reporter modulators in myotubes – cell-based, C2C12 myotubes, firefly/Renilla luciferase, luminescence, FRG1 inhibition for FSHD, primary screen (AID 1084). The conditions noted are these: FRG1 promoter luciferase, higher = more signal, called active from +8 up or from −8 down.
Assay [9] in a line: small molecules captured by biotinylated probe aFST – biochemical, small-molecule microarray, fluorescence 635/667, stem cell growth factor project, primary screen (AID 1086).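 Note: score merges 667 nm fluorescence with signal-to-noise of each printed compound spot.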 The conditions noted are these: higher = more signal.
Assay [10] in a line: binders of probe aHhip on microarray, primary screen, stem cell growth factor project, biochemical, small-molecule microarray, fluorescence 635/667 (AID 1087).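 Note: score merges spot fluorescence at 667nm with spot signal to noise ratio.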 The conditions noted are these: higher = more signal.
For assay [11], the system named is PRMT1 (protein arginine N-methyltransferase 1). In words: small molecules binding arginine methyltransferase PRMT1 – biochemical, small-molecule microarray, 635 nm fluorescence, primary screen (AID 1088).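 Note: binding of Prmt1 protein to compounds spotted on small-molecule microarray slides.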 The conditions noted are these: higher = more signal.
The nature of assay [12]: growth effects on S. cerevisiae YJM789 – YJM789 clinical isolate, OD600, 24 h, basal, primary screen (AID 1089).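 Note: growth of clinical yeast isolate S. cerevisiae YJM 789 seeded 1000 cells per well; test concentration not given here.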 The note with it: higher = more signal, called active from +8 up or from −8 down.
Assay [13] can be described thus: S. pombe growth modifiers, basal conditions – strain 972, OD600, 24 h, no modulator, primary screen (AID 1090).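 Note: basal condition with compound alone and no growth modifier present; test concentration not given here.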 The note with it: S. pombe 972 growth, higher = more signal, called active from +8 up or from −8 down.
A short description of assay [14]: budding yeast growth modifiers under rapamycin – strain BY4716, OD600, 96 h, primary screen (AID 1091). Note: test concentration not given here. The conditions noted are these: S. cerevisiae BY4716 + rapamycin, higher = more signal, called active from +8 up or from −8 down.
In assay [15] the target is Torsin-1A-interacting protein 2 (Homo sapiens) (UniProt Q8NFQ8). The experiment in a line: small molecules binding lysate-expressed LULL1 – cell lysate, human LULL1 lysate, 635/667 nm fluorescence, primary screen (AID 1092).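 Note: probe is lysate of COS7 cells overexpressing human LULL1; score merges per-feature 667 nm fluorescence with signal-to-noise.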 The note with it: small-molecule microarray, hLULL1 lysate binding, 635 nm fluorescence; higher = more signal.
Sequence of Torsin-1A-interacting protein 2 (Homo sapiens) (Q8NFQ8 whole entry, looked up): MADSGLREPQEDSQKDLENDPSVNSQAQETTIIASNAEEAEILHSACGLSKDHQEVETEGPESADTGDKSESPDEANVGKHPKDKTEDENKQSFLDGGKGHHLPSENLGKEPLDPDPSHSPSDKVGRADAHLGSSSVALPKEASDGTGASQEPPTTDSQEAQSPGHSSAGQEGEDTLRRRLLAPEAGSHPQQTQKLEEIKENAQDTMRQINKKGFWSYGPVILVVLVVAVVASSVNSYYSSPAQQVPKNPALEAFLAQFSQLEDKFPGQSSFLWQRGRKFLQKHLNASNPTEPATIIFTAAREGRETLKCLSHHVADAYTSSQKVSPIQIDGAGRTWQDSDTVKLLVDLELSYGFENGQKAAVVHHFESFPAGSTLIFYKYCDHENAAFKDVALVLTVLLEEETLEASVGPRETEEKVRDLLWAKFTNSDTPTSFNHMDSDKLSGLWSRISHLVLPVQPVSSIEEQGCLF
Assay [16] is described as follows: optical density change of DRC41 E. coli – strain DRC41, OD650, 24 h, E. coli filamentation project, primary screen (AID 1093).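 Note: MC1000 strain lacking acrAB efflux and sulA so SOS filamentation is blocked; test concentration not given here.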 The note with it: E. coli DRC41 growth, higher = more signal, called active from +8 up or from −8 down.
Assay [17] can be described thus: probe aLefty2 binding to arrayed compounds – biochemical, biotinylated probe, 635/667 nm fluorescence, primary screen (AID 1094).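 Note: score merges spot fluorescence near 667 nm with spot signal-to-noise ratio.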 The note with it: small-molecule microarray, higher = more signal.
The test system of assay [18] is Noggin (protein binding on small-molecule microarray). In words: small molecules binding Noggin protein – biochemical, 635/667 nm fluorescence, primary screen (AID 1095).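 Note: score merges 667 nm feature fluorescence with signal to noise over triplicate slides.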 The note with it: 635 nm fluorescence, higher = more signal.
Assay [19] has as its target Neurogenic locus notch homolog protein 3 (Homo sapiens) (UniProt Q9UM47). In words: small molecules binding NOTCH3 protein – biochemical, 635/667 nm fluorescence, primary screen (AID 1096). The conditions noted are these: small-molecule microarray, 635 nm fluorescence, higher = more signal.
A short description of assay [20]: probe aEGFR binding to arrayed compounds – biochemical, biotinylated probe, 635/667 nm fluorescence, primary screen (AID 1097).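 Note: probe is a biotinylated anti-EGFR antibody binding compounds printed on slides; score combines fluorescence near 667 nm and signal to noise of each spot.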 The note with it: small-molecule microarray, higher = more signal.

Calls of active or inactive are those of the source.

As for `O=C(NCc1ccccc1)[C@@]1(CCS(=O)(=O)c2ccccc2)COC(c2ccc(OCCCO)cc2)=N1`, the composite z-score in [1] was 0.971; in [2] it was 0.985; in assay [3], 0.0025; in assay [4], 0.382; in assay [5], 1.17; in [6], 2.16. Also, the composite z-score in assay [7] is 1.18; in assay [9] it was 0.662; in assay [10], -0.15; in assay [11], 1.53; in [15], 3.6; in assay [17], 0.167. Also, the composite z-score was determined as 0.16 in assay [18], 1.13 in assay [19] and 0.0033 in assay [20]. Further, the z-score in assay [8] is -4.58 (inactive); in assay [12], -0.53 (inactive); in assay [13], -0.111 (inactive); in assay [14], 31.5 (active); in assay [16], 2.12 (inactive).
With `C=CCNC(=O)[C@H]1[C@@H]2C(=O)O[C@@H](c3ccccc3)[C@@H](c3ccccc3)N2[C@@H](c2ccccc2OCCO)[C@]12C(=O)N(C(=O)OCCOC)c1ccc(C#CCNC(N)=O)cc12`, the composite z-score in assay [1] was 0.173; in assay [2] it was 0.912; in assay [3], -0.0547; in assay [4], 0.149; in [5], 0.284; in [6], 1.32. The composite z-score in [7] was 1.06; in assay [9], 0.428; in [10] it was 0.0623; in assay [11] it was 1.55; in assay [15] it was 2.39; in assay [17], -0.108. Moreover, the composite z-score was 0.878 in [18], 1.15 in assay [19] and -0.0389 in assay [20]. In addition, the z-score in [8] was -1.53 (inactive); in assay [12] it was 0.602 (inactive); in assay [13], -0.26 (inactive); in [14], 3.16 (inactive); in assay [16], 2.35 (inactive).
In the case of `CCOC(=O)C[C@H]1[C@H](OC(=O)Cc2ccc3c(c2)OCO3)[C@@H](NC(=O)c2ccc3ccccc3c2)c2cc(OCCCO)ccc2N1C(=O)Cc1ccc(OC)cc1`, the composite z-score in [1] was -0.0089; in assay [2], 0.237; in assay [3], -0.0239; in assay [4] it was 0.546; in assay [5], 0.947; in [6], 0.759. Also, the composite z-score turned out to be 0.358 in [7]; 0.533 in [9]; 0.0274 in assay [10]; 0.842 in [11]; 1.73 in assay [15]; 0.164 in assay [17]. The composite z-score was 0.233 in [18], 0.719 in [19] and -0.0331 in assay [20]. In addition, the z-score in assay [8] is -1.63 (inactive); in assay [12] it was -2.93 (inactive); in assay [13], -0.366 (inactive); in [14], 0.227 (inactive); in assay [16] it was 1.28 (inactive).
For the molecule `CC1CC/C=C\[C@H]2OC34C=CCN(Cn5nnc6ccccc65)C(=O)[C@H]3N(C(C)CO)C(=O)[C@@H]4C2C(=O)O1` (stereo not given in full), the composite z-score in assay [1] is -0.0303; in [2], -1.38; in assay [3], -0.171; in assay [4], -0.282; in [5], -0.64; in [6] it was 1.86. Further, the composite z-score in assay [7] was 0.3; in [9], -0.134; in [10] it was 0.0373; in assay [11] it was -0.151; in [15], 2.22; in [17] it was -0.144. Further, the composite z-score in assay [18] was -0.537; in assay [19], -0.118; in assay [20] it was -0.19. Also, the z-score in assay [8] was -0.389 (inactive); in [12], 0.799 (inactive); in assay [13], 0.0528 (inactive); in assay [14], 0.272 (inactive); in assay [16] it was -0.224 (inactive).
Consider `CC/C=C/C(=O)N(C[C@@H]1CCCO1)[C@@H]1CC(C(=O)NCCO)=C[C@H](Oc2c(I)cc(CO)cc2OC)[C@H]1O`, for which the composite z-score in assay [1] is -0.329; in [2], 0.51; in assay [3], -0.22; in [4] it was 0.629; in [5] it was 0.347; in [6], 0.06. Moreover, the composite z-score in [7] is 0.366; in assay [9], -0.176; in assay [10] it was -0.0994; in assay [11] it was 0.505; in assay [15] it was 1.69; in [17], 0.0612. The composite z-score in assay [18] was -0.294; in assay [19], -0.155; in assay [20], -0.191. Besides, the z-score in assay [8] was -1.24 (inactive); in assay [12], -0.811 (inactive); in assay [13] it was -1.79 (inactive); in [14] it was -1.91 (inactive); in [16], -0.159 (inactive).
